Data on 40 compounds can be found in PubChem BioAssay (NCI).

This is part of a sample that, as a whole, favours compounds with a hit. Of some 79,000 tested, about 15% had one in any assay. Unmarked numbers belong to inactive results. Active and inactive are the calls of the source. Rule as the data show it: active = growth inhibition above about 70%; inactive = the rest. Where a SMILES comes first, the peptide text is derived from it. [ ]: non-standard residue; d: D form. The star is where a group is joined. ONb = O=[N+]([O-])c1ccc(CO*)cc1; AllylGly = C=CC[CH](N)C(=O)O; Boc = CC(C)(C)OC(=O)*

This test can be described thus: NCI Yeast Anticancer Drug Screen. Data for the rad50 strain (AID 155).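 Also: 0% = growth of vehicle-only cultures of the same strain.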 To be noted: S. cerevisiae rad50 strain growth inhibition; at 50.0 µM; hits give high values. In a few lines:
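Cells are treated with compound, grown, and their growth is then scored against vehicle-only cultures of the same repair-deficient yeast strain.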
Take `Cc1cccc2c(N=[N+]=[N-])cc(C(F)(F)F)nc12`: the growth inhibition is 5.35%.

For the compound `COC(C)C(NC(=O)C1CCCN1C)C1OC(SCCOC(=O)c2ccccc2O)C(O)C(O)C1O` (stereo not given), the growth inhibition is 8.3%.

On to `CC1(C)N(/N=C/c2ccccc2)C(c2ccccc2)C(c2ccccc2)N1/N=C/c1ccccc1` (stereo not given), for which the growth inhibition was -8.95%.

Consider `CC(C)CSC(SCC(C)C)C(O)C(O)C(O)CO` (stereo not given), for which the growth inhibition was -6.85%.

Regarding `N#CC1=C(N)CCC(C#N)(c2ccccc2)C1` (stereo not given), the growth inhibition was 2.4%.

Take `O=C1C(=C(c2ccccc2)N2CCCCC2)C(=O)c2ccccc21`: the growth inhibition is 14.9%.

`CCCCCCCCCCCCCCCCCCOc1c(Cl)c(Cl)c(Cl)c(Cl)c1Cl`: the growth inhibition was 15.1%.

As for `O=C1c2c(O)cccc2C(C(=O)CCCC(=O)C2c3cccc(O)c3C(=O)c3c(O)cccc32)c2cccc(O)c21`, the growth inhibition is -1.55%.

Regarding `NNC(=O)C(=O)N/N=C(/CC1(O)C(=O)Nc2ccccc21)c1ccc(Cl)cc1Cl` (stereo not given), the growth inhibition was -0.9%.

Regarding `O=C(O)c1cccc([N+](=O)[O-])c1Nc1cccc(C(F)(F)F)c1`, the growth inhibition was 21.4%.

In the case of `C[N+](C)(C)c1cc(Br)c(O)c(Br)c1`, the growth inhibition is 1.85%.

In the case of `COC(=O)c1cc(C(=O)OC)c(C(=O)OC)cc1C(=O)OC`, the growth inhibition is -1.35%.

Regarding `CCc1ccccc1NC(=O)C1=C(C)NC(C)=C(C(=O)Nc2ccccc2CC)C1c1cccc([N+](=O)[O-])c1`, the growth inhibition was -0.95%.

As to `CCCCOC(=O)NC(=O)c1cn(CCCOC(=O)CCCCCCCCC(=O)OCCCn2cc(C(=O)NC(=O)OCCCC)c(=O)n(C)c2=O)c(=O)n(C)c1=O`, the growth inhibition is -3.9%.

For the compound `CCC(Nc1nncs1)Nc1nncs1`, the growth inhibition was -21.9%.

On to `C=C(Cl)C(=O)O`, for which the growth inhibition is -11.3%.

Turning to `CC1CCCC(C)C1CO` (stereo not given), the growth inhibition is 3.65%.

In the case of `CC(=O)OCc1cc(=O)n2c([nH]c3ccccc32)c1C#N`, the growth inhibition was 11.1%.

Turning to `Cc1ccnc(NCc2ccccn2)c1`, the growth inhibition is 6.7%.

In the case of `Cc1ccc(S(=O)(=O)N=Nc2c(O)[nH]c3c(Cl)cc(Cl)cc23)cc1`, the growth inhibition is -11.8%.

For `COc1ccc(/C=C/C2=CC(=O)CC(c3ccc(OC)c(OC)c3)C2)cc1OC` (stereo not given), the growth inhibition was 13.2%.

`O=Cc1ccc(-c2cccc([N+](=O)[O-])c2)s1`: the growth inhibition is 4.9%.

As for `COCC(N=CN1CCCc2ccccc2[C@@H]1CCCCl)C(C)(C)C` (stereo not given in full), the growth inhibition was -6.6%.

For `Cc1ccc2[nH]c(=O)cc(C)c2c1`, the growth inhibition was 15.2%.

As for `COc1ccc(-c2nnc(CCCCCCCCc3nnc(-c4ccc(OC)cc4)n3N)n2N)cc1`, the growth inhibition is -8.05%.

Consider `CCCCC1CCC2CCCCC2C1` (stereo not given), for which the growth inhibition was 3.4%.

In the case of `COc1cc(/C=C2\CCC(CN(C)C)C2=O)ccc1OC(=O)c1ccccc1` (stereo not given), the growth inhibition is 86.6% (active).

Turning to `CCOC(=O)/C(C#N)=C/Nc1[nH]c(=O)c(C#N)c(-c2ccc(Cl)cc2)c1SC`, the growth inhibition is 10.9%.

As for `CC(=O)C1=CN(Cc2ccccc2)C(O)CC1C(N)=O` (stereo not given), the growth inhibition was 7.55%.

Take `CCN(CC)CCNc1ccc(C)c2sc3ccc(N)cc3c(=O)c12`: the growth inhibition is 30.3%.

For the compound `CN(C)c1nc(=O)c2c(ccc3ccccc32)o1`, the growth inhibition is 26.2%.

For the compound `CCCCCC(Nc1nncs1)Nc1nncs1`, the growth inhibition was -4.2%.

For the compound `Cc1cc(=O)n(-c2ccc(-c3ccc(-n4c(C)c(C(=O)O)c(C)cc4=O)cc3)cc2)c(C)c1C(=O)O`, the growth inhibition was -45%.

`CC[N+](CC)(CC)CCCC[P+](CC)(CC)CC`: the growth inhibition was 15.8%.

With `COc1ccc(-n2c(N)c(C#N)c(C#N)c2-c2cccc([N+](=O)[O-])c2)cc1`, the growth inhibition was 6%.

For `Nc1ccc2cn[nH]c2c1`, the growth inhibition was 3.5%.

With `C=CCC(NC(=O)OC(C)(C)C)C(=O)NC(CCC(=O)OCc1ccc([N+](=O)[O-])cc1)C(N)=O` (stereo not given) (Boc-[AllylGly]-Glu(ONb)-NH2; configuration not given here), the growth inhibition is -7.75%.

`CC1(n2[nH]c(=O)n(-c3ccccc3)c2=O)Cn2c(=O)n(-c3ccccc3)c(=O)n2-c2ccccc21` (stereo not given): the growth inhibition was -49.2%.

Turning to `COC1OC(=O)c2ccccc21` (stereo not given), the growth inhibition is 12.2%.

On to `CCN(CC)CCN(Cc1ccccc1)C(=S)NC(=O)c1ccccc1`, for which the growth inhibition was -4.35%.
